Results reported in PubChem BioAssay AID489043 (National Center for Advancing Translational Sciences (NCATS), 2010).
Records with an inconclusive call do not appear. Where a call stands in place of a potency, no number is given. Active and inactive are the calls of the source. Calls follow the shape of the dose curve; as a rule, active = well fitted activation curve with a large enough effect; inconclusive = small, poorly fitted or top-dose-only effect; inactive = flat fitted curve, though single readings scatter.

biological target: Relaxin receptor 2 (Homo sapiens) (UniProt Q8WXD0); assay: qHTS Assay for Agonists of the Relaxin Receptor RXFP1: RXFP2 Hit Validation; settings: HEK293 RXFP2 cAMP TR-FRET, 30 min; series mostly up to 115 µM; also: nearly all actives have a fitted effect of over 65% in size
Procedure, shortened: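 TR-FRET cAMP read-out in lysed HEK293 RXFP2 cells, normalized to buffer (basal) and 29 nM porcine relaxin (100%). Compounds 30 min, 37C, with Ro 20174 present. EC50 via standard Hill equation.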
Potency is read from the fitted curve at half-maximal effect.

Sequence of Relaxin receptor 2 (Homo sapiens) (Q8WXD0 whole entry, looked up): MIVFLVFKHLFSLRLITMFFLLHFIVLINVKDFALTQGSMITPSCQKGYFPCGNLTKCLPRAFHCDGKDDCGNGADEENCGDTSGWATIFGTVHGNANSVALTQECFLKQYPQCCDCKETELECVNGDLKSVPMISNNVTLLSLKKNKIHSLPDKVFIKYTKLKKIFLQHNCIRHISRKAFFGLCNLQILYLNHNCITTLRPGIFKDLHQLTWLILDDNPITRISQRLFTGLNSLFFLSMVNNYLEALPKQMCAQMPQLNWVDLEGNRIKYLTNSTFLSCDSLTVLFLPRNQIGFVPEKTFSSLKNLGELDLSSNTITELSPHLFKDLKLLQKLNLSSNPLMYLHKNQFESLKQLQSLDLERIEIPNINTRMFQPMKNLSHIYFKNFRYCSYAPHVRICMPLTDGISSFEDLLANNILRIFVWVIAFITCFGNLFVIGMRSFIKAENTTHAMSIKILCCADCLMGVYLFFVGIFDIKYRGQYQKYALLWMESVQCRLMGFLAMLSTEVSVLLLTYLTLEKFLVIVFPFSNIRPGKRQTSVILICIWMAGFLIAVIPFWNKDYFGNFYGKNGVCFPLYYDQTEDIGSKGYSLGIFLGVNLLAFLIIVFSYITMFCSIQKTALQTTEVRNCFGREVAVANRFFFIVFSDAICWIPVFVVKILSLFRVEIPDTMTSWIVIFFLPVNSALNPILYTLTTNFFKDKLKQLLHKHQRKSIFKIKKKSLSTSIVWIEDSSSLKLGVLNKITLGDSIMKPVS

Compound | Potency
O=C(Nc1ccccc1C(=O)O)c1ccc(NC(=O)C2CC2)cc1 | inactive
CCNc1nc(NCC)nc(N(C)/N=C/c2ccco2)n1 | inactive
Cc1cc(C)n(C(=O)CCCn2cc([N+](=O)[O-])cn2)n1 | inactive
O=C(O)c1cc(-c2ccco2)nc2ccc(Br)cc12 | 17.3 µM (active)
CC(C)C(=O)Nc1ccc(Nc2ccccc2)cc1 | inactive
CC(=O)Nc1ccc(NC(=O)CSc2ccc3nnc(-c4ccccn4)n3n2)cc1 | inactive
Cc1c(CCOC(=O)c2cc([N+](=O)[O-])ccc2Cl)sc[n+]1CCCCS(=O)(=O)[O-] | inactive
c1ccc(-c2nnc(-c3ccccn3)c(-c3ccccn3)n2)nc1 | inactive
Cc1ccc2[nH]c3c(=S)nc[nH]c3c2c1 | 6.9 µM (active)
C=CCSc1nc2c(c(=O)[nH]1)C(C(C)C)C(C#N)=C(N)O2 (configuration not stated) | 43.6 µM (active)
CCOC(=O)N1CCN(S(=O)(=O)c2c(C)nc3scc(C)n3c2=O)CC1 | 30.9 µM (active)
O=C(O)CCNc1ccc(NCCC(=O)O)c2c1C(=O)c1ccccc1C2=O | inactive
CC(C)c1ccccc1NC(=O)c1ccccc1NC(=O)C1CCCCC1 | inactive
CN(Cc1ccccc1)C(=O)c1ccccc1NC(=O)c1ccco1 | inactive
Cc1ccnc(NS(=O)(=O)c2ccc(N3C(=O)c4ccccc4C3=O)cc2)n1 | 18.8 µM (active)
CC1(C)Cc2nc3sc4c(SCC(=O)NC(c5ccccc5)c5ccccc5)ncnc4c3cc2CO1 | 6.15 µM (active)
CCN(CC)S(=O)(=O)c1ccc(C(=O)NCCN2C(=O)S/C(=C\c3cccnc3)C2=O)cc1 | 13.8 µM (active)
